According to PubChem BioAssay (EPA / NIEHS):
Results filed as inconclusive are left out. Calls of active or inactive are those of the source. How the source made its calls, unless noted: active means hit-call score of the fitted dose curve at least 0.9, where 1 is the maximum; inactive means score below 0.9.

Legend:
[1] = ATG_TAL_CIS: Attagene CIS-FACTORIAL HepG2 Assay for human TAL Basal Promoter (AID 2282966); conditions: HepG2 Attagene cis-factorial TAL promoter reporter; actives raise or lower the signal;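 further: background control endpoint measuring basal TAL promoter reporter mRNA not a specific factor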
Outline: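 After 24 hours of chemical exposure, transfected HepG2 cells yielded RNA that was converted to 6-FAM-labelled, HpaI-digested reporter fragments for capillary electrophoresis. Values derive from bidirectional fitting against DMSO controls.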

[2] = ATG_TGFb_CIS: Attagene CIS-FACTORIAL HepG2 Assay for human Transforming Growth Factor (TGF) (AID 2282967); conditions: HepG2 Attagene CIS TGFb reporter, mRNA transcription; actives raise or lower the signal
Outline: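 Multiplexed cis-reporter HepG2 system, 24 h treatment; mRNA induction read by fluorescence after RT-PCR and CE; DMSO negative control, bidirectional curve fitting.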

[3] = ATG_VDRE_CIS: Attagene CIS-FACTORIAL HepG2 Assay for human Vitamin D Receptor Element (VDRE) (AID 2282968); conditions: HepG2 VDRE cis-reporter transcription, actives raise or lower the signal
Outline: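 Compounds were applied for 24 h to HepG2 cells transfected with promoter-regulated reporter units. Total RNA was reverse-transcribed, and reporter amplicons were fluorescently labelled and sized by capillary electrophoresis.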

[4] = target: X-box-binding protein 1 (Homo sapiens) (UniProt P17861); experiment: ATG_Xbp1_CIS: Attagene CIS-FACTORIAL HepG2 Assay for human X-box Binding Protein 1 (XBP1) (AID 2282972); conditions: HepG2 XBP1 cis-element reporter, Attagene multiplex; actives raise or lower the signal
Outline: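 Human hepatoma HepG2, cis-element reporter system, 24 h treatment; mRNA quantified by RT-PCR/CE fluorescence; fit relative to DMSO.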

[5] = ATG_M_19_TRANS: Attagene TRANS-FACTORIAL HepG2 Assay for M19 Transcription Factor (Internal Marker) (AID 2282974; active means hit-call score of the fitted dose curve at least 0.9, where 1 is the maximum); conditions: HepG2 Attagene TRANS-FACTORIAL M19 internal marker reporter
Outline: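 After transfection of HepG2 with GAL4-UAS-driven reporter constructs, cells are dosed for 24 h. Total RNA is reverse-transcribed, reporter sequences PCR-amplified and labelled, then HpaI-digested and sized by capillary electrophoresis.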

[6] = ATG_GAL4_TRANS: Attagene TRANS-FACTORIAL HepG2 Assay for GAL4 (Internal Marker) (AID 2282976; active means hit-call score of the fitted dose curve at least 0.9, where 1 is the maximum); conditions: HepG2 Attagene TRANS GAL4 internal marker reporter
Outline: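 First, HepG2 cells were transfected with reporter units under GAL4-UAS control. Next, they were treated with chemical for 24 h. Finally, RNA was reverse-transcribed, PCR-amplified, FAM-labelled and resolved by capillary electrophoresis, with induction scored against DMSO.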

[7] = target: Hepatocyte nuclear factor 4-alpha (Homo sapiens) (UniProt P41235); experiment: ATG_HNF4a_TRANS: Attagene TRANS-FACTORIAL HepG2 Assay for human Hepatocyte Nuclear Factor 4 alpha (HNF4a) (AID 2282982; active means hit-call score of the fitted dose curve at least 0.9, where 1 is the maximum); conditions: HepG2 HNF4a transactivation reporter, mRNA readout
Outline: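 Endpoint reflects transcriptional activation of a GAL4-UAS reporter by an HNF4a-GAL4 chimera in transfected HepG2 cells, 24 h post-dosing. Fluorescence from RT-PCR products separated by capillary electrophoresis; DMSO baseline.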

[8] = target: Transcriptional activator Myb (Homo sapiens) (UniProt P10242); experiment: ATG_Myb_CIS: Attagene CIS-FACTORIAL HepG2 Assay for human Myeloblastosis (Myb) Proto-Oncogene Transcription Factor (AID 2282986); conditions: HepG2 Attagene CIS-FACTORIAL Myb reporter transcription; actives raise or lower the signal
Outline: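 Endogenous transcription factor activity at a Myb-responsive cis element is reported in human liver HepG2 cells after 24 h chemical treatment. Reporter mRNA is detected by RT-PCR and capillary electrophoresis fluorescence, with DMSO as baseline.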

[9] = target: Nuclear respiratory factor 1 (Homo sapiens) (UniProt Q16656); experiment: ATG_NRF1_CIS: Attagene CIS-FACTORIAL HepG2 Assay for human Nuclear Respiratory Factor 1 (NRF1) Orphan Gene (AID 2282987); conditions: HepG2 NRF1 cis-element reporter, Attagene multiplex; actives raise or lower the signal
Outline: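 Human hepatoma HepG2 cells carrying transfected promoter-regulated reporter units were incubated with test chemicals for 24 h. Reporter transcripts were measured by RT-PCR plus capillary electrophoresis, and endpoints derived by bidirectional fitting with DMSO as baseline.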

[10] = target: Oxysterols receptor LXR-alpha (Homo sapiens) (UniProt Q13133); experiment: ATG_LXRa_TRANS: Attagene TRANS-FACTORIAL HepG2 Assay for human Liver X Receptor alpha (LXRa) (AID 2282980; active means hit-call score of the fitted dose curve at least 0.9, where 1 is the maximum); conditions: HepG2 Attagene TRANS reporter, LXRa transactivation
Outline: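 Transfect HepG2 with GAL4-UAS multiplex reporter constructs (TRANS format, chimeric receptor-GAL4); treat 24 h; extract RNA, reverse-transcribe, PCR-amplify, FAM-label, HpaI-digest; resolve fragments by capillary electrophoresis. Upward response vs DMSO.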

[11] = target: Oxysterols receptor LXR-beta (Homo sapiens) (UniProt P55055); experiment: ATG_LXRb_TRANS: Attagene TRANS-FACTORIAL HepG2 Assay for human Liver X Receptor beta (LXRb) (AID 2282981; active means hit-call score of the fitted dose curve at least 0.9, where 1 is the maximum); conditions: HepG2 Attagene TRANS GAL4-LXRb reporter, mRNA
Outline: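 Multiplexed reporter assay, HepG2, 24 h dosing. Fluorescence of labelled RT-PCR products after capillary electrophoresis gives transcript level; positive fitting direction relative to DMSO.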

[12] = ATG_M_32_TRANS: Attagene TRANS-FACTORIAL HepG2 Assay for M32 Transcription Factor (Internal Marker) (AID 2282984; active means hit-call score of the fitted dose curve at least 0.9, where 1 is the maximum;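 further: transcript level of a background control reporter unit measured by RT-PCR and capillary electrophoresis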); conditions: HepG2 Attagene TRANS M32 internal marker reporter
Outline: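 Internal-marker readout from a multiplexed transcription reporter panel. HepG2 cells were transfected with GAL4-UAS reporter units, treated 24 hours, and reporter transcript levels determined by fluorescence after RT-PCR and capillary separation.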

[13] = target: Nuclear receptor subfamily 4 group A member 2 (Homo sapiens) (UniProt P43354); experiment: ATG_NURR1_TRANS: Attagene TRANS-FACTORIAL HepG2 Assay for human Nuclear Receptor Related Protein 1 (NURR1) (AID 2282985; active means hit-call score of the fitted dose curve at least 0.9, where 1 is the maximum); conditions: HepG2 Attagene TRANS reporter, mRNA readout
Outline: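 Endpoint: reporter mRNA increase relative to DMSO. HepG2 cells transfected with reporter units, treated 24 h; RNA processed by RT-PCR, labelling, HpaI digestion and capillary electrophoresis.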

[14] = target: Glucocorticoid receptor (Homo sapiens) (UniProt P04150); experiment: ATG_GR_TRANS: Attagene TRANS-FACTORIAL HepG2 Assay for human Glucocorticoid Receptor (GR) (AID 2282978; active means hit-call score of the fitted dose curve at least 0.9, where 1 is the maximum;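 further: activators score as hits since higher reporter transcript over DMSO is fitted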); conditions: HepG2 Attagene TRANS GR reporter, mRNA transcription
Outline: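 Multiplexed TRANS reporter system, HepG2; 24 h exposure; RNA → oligo(dT) RT → reporter-specific PCR → 6-FAM primer extension → HpaI cut → CE fluorescence. Gain-of-signal vs DMSO.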

[15] = ATG_M_06_TRANS: Attagene TRANS-FACTORIAL HepG2 Assay for M06 Transcription Factor (Internal Marker) (AID 2282983; active means hit-call score of the fitted dose curve at least 0.9, where 1 is the maximum); conditions: HepG2 Attagene TRANS M06 internal marker reporter
Outline: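 Background control endpoint: reporter mRNA from transiently transfected HepG2 after 24 h dosing, detected by RT-PCR with capillary electrophoresis fluorescence. Analysed for gain versus DMSO.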

[16] = target: Bile acid receptor (Homo sapiens) (UniProt Q96RI1); experiment: ATG_FXR_TRANS: Attagene TRANS-FACTORIAL HepG2 Assay for Farnesoid X Receptor (FXR) (AID 2282979; active means hit-call score of the fitted dose curve at least 0.9, where 1 is the maximum;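 further: hits raise reporter mRNA above DMSO so AC50 marks FXR activation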); conditions: HepG2 Attagene TRANS FXR-GAL4 reporter transcription
Outline: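 Transient transfection of HepG2 with multiplexed GAL4-UAS reporter units; exogenous FXR-GAL4 chimera. Dose 24 h → TriZol RNA → oligo(dT) RT → PCR, 6-FAM primer extension, HpaI cut → CE. Gain vs DMSO.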

[17] = target: Nuclear receptor subfamily 1 group I member 3 (Homo sapiens) (UniProt Q14994); experiment: ATG_CAR_TRANS: Attagene TRANS-FACTORIAL HepG2 Assay for human Constitutive Androstane Receptor (CAR) (AID 2282969; active means hit-call score of the fitted dose curve at least 0.9, where 1 is the maximum;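 further: activators raise reporter mRNA above DMSO so AC50 marks induction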); conditions: HepG2 Attagene TRANS-FACTORIAL CAR reporter
Outline: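 Transiently transfected HepG2, multiplex TRANS reporters (CAR-Gal4 chimera driving GAL4-UAS reporter). 24 h dosing. Readout: reporter transcript by RT-PCR + capillary electrophoresis, fluorescence intensity; positive direction vs DMSO.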

[18] = target: Estrogen receptor (Homo sapiens) (UniProt P03372); experiment: ATG_ERa_TRANS: Attagene TRANS-FACTORIAL HepG2 Assay for human Estrogen Receptor alpha (ERa) (AID 2282970; active means hit-call score of the fitted dose curve at least 0.9, where 1 is the maximum); conditions: HepG2 Attagene TRANS ERa GAL4 reporter, mRNA
Outline: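 Liver-derived HepG2 cells expressing chimeric nuclear receptor-Gal4 proteins from transient transfection were exposed for 24 hours. Gain of reporter mRNA signal versus DMSO, read by capillary electrophoresis of FAM-labelled PCR products, was recorded.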

Measured: AC50

Sequence of Hepatocyte nuclear factor 4-alpha (Homo sapiens) (P41235 whole entry, looked up, the tested form may be a part): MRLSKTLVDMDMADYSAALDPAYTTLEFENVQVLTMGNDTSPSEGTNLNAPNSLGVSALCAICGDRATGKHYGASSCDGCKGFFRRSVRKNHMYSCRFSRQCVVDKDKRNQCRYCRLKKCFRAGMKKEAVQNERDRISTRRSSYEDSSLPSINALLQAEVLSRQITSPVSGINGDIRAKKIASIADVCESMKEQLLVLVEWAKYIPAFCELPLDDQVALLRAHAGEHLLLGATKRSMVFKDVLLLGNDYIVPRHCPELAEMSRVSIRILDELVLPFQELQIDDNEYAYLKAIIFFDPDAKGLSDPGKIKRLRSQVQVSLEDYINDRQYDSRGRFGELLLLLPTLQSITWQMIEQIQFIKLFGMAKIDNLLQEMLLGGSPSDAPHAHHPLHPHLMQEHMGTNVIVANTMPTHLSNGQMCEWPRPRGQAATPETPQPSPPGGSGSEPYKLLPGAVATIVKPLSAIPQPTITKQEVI
Sequence of Glucocorticoid receptor (Homo sapiens) (P04150 whole entry, looked up): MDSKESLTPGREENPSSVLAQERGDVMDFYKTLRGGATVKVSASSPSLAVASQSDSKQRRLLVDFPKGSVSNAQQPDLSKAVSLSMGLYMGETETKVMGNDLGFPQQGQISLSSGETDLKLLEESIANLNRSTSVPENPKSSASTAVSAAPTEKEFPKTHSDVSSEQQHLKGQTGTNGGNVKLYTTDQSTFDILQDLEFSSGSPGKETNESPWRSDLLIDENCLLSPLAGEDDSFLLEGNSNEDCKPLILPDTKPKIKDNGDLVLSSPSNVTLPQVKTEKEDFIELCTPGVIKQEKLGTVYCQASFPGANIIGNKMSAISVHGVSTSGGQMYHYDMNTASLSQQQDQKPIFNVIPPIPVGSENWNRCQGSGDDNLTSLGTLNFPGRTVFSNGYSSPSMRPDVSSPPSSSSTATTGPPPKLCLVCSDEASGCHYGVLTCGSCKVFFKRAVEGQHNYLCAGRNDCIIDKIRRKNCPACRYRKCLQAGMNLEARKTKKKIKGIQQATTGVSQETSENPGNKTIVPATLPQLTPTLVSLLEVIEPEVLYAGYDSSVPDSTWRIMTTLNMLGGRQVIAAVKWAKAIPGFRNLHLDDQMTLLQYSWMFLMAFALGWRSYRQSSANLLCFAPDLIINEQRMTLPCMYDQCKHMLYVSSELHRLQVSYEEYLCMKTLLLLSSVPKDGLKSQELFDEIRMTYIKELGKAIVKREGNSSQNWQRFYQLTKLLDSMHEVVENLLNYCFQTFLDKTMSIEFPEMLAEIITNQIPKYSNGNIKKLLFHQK
Sequence of Nuclear receptor subfamily 4 group A member 2 (Homo sapiens) (P43354 whole entry, looked up): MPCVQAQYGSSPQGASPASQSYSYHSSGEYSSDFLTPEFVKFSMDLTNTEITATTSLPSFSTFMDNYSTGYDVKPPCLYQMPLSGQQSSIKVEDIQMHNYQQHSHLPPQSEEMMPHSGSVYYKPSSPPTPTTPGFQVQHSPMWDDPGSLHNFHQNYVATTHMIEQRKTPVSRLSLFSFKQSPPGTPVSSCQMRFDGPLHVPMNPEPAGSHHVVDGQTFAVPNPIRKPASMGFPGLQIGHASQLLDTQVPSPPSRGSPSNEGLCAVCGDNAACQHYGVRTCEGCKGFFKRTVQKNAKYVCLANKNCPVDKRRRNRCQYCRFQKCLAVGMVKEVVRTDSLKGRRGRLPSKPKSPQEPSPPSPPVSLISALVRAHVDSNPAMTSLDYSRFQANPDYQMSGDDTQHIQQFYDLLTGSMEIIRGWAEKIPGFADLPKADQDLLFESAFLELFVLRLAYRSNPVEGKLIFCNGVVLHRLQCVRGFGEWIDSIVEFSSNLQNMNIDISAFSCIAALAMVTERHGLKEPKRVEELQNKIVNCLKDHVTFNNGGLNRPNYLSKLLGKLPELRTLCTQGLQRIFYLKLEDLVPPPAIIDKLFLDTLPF
Sequence of Nuclear respiratory factor 1 (Homo sapiens) (Q16656 whole entry, looked up): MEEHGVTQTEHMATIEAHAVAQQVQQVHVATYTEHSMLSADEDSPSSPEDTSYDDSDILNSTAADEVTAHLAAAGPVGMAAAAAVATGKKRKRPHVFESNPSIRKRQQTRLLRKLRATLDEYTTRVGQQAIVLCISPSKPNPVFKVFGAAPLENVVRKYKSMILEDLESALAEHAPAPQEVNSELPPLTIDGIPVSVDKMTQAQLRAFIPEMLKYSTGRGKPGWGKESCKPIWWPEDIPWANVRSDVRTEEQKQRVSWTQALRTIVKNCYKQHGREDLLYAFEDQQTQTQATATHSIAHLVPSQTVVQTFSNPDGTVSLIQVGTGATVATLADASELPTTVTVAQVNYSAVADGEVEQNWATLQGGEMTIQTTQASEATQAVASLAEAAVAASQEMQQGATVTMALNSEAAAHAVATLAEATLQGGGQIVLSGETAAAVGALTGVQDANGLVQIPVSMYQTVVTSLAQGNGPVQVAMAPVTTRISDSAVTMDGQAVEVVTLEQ
Sequence of Transcriptional activator Myb (Homo sapiens) (P10242 whole entry, looked up): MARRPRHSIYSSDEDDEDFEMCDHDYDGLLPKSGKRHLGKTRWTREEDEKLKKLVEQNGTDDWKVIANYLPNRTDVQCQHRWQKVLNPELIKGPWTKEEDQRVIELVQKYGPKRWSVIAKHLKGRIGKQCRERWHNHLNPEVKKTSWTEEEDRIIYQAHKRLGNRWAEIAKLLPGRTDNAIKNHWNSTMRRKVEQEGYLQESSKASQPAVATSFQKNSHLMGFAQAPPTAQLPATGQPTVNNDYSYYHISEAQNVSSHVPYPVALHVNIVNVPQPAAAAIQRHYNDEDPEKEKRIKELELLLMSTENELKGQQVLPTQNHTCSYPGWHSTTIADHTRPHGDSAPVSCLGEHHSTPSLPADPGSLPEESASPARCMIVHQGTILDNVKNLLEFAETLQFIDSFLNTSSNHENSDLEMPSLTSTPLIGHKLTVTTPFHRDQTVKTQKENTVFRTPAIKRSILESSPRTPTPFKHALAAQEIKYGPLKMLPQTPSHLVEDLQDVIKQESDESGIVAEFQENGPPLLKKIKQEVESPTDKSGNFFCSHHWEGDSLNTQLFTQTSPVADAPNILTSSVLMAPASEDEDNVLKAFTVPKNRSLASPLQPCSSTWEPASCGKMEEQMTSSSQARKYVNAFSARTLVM
Sequence of Bile acid receptor (Homo sapiens) (Q96RI1 whole entry, looked up, the tested form may be a part): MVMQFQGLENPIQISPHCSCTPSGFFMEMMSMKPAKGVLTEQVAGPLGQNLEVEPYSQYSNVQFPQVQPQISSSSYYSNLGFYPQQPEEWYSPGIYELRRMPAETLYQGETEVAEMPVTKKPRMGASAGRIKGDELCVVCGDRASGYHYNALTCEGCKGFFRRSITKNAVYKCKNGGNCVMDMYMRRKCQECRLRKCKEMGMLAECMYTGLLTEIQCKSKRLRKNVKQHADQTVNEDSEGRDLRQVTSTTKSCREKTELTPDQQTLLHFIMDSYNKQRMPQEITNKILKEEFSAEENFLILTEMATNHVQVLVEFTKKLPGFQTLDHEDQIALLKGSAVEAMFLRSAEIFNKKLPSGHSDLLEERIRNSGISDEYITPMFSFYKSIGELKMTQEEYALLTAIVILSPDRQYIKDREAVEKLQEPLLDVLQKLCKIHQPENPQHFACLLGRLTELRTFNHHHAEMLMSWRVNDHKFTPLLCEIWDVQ
Sequence of Oxysterols receptor LXR-beta (Homo sapiens) (P55055 whole entry, looked up, the tested form may be a part): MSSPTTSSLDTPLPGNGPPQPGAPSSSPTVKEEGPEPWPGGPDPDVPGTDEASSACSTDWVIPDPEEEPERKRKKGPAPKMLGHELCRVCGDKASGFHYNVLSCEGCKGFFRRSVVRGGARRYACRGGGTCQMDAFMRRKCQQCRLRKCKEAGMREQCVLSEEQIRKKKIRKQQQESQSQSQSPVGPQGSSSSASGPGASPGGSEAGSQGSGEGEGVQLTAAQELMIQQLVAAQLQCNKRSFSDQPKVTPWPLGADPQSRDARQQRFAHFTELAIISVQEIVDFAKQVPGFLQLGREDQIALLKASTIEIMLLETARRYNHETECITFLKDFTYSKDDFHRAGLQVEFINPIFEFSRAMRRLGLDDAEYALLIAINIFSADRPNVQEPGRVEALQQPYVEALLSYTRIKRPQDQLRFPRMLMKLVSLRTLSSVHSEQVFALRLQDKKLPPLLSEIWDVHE
Sequence of X-box-binding protein 1 (Homo sapiens) (P17861 whole entry, looked up): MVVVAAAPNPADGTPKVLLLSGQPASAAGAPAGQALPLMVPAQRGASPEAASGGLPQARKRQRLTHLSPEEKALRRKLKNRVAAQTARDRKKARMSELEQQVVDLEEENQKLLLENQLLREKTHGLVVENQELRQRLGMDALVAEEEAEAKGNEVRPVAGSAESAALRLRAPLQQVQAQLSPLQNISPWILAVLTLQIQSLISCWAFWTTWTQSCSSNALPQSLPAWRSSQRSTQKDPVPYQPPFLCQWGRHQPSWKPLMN
Sequence of Oxysterols receptor LXR-alpha (Homo sapiens) (Q13133 whole entry, looked up, the tested form may be a part): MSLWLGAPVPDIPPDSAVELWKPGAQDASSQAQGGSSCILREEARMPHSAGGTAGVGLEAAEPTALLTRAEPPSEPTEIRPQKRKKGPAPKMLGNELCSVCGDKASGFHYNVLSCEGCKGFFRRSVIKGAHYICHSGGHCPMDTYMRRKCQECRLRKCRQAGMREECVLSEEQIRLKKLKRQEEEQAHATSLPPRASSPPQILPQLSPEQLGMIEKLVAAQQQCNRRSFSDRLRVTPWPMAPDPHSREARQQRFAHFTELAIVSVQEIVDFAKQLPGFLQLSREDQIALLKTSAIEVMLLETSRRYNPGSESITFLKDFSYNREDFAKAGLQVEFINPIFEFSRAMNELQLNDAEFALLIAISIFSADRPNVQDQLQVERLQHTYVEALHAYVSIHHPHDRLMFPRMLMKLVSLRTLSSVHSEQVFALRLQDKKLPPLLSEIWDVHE
Sequence of Nuclear receptor subfamily 1 group I member 3 (Homo sapiens) (Q14994 whole entry, looked up, the tested form may be a part): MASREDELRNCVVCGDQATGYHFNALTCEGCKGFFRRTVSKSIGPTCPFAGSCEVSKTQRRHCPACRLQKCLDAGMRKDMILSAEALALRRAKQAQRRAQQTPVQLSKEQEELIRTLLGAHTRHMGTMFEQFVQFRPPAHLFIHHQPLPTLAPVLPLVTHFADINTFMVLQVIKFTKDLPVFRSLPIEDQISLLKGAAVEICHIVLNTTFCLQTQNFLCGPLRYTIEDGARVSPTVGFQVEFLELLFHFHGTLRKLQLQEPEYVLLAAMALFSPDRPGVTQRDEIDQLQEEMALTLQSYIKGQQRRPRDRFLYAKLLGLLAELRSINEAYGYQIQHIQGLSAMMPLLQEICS

c1c[nH]cn1
inactive: [1] | [2] | [3] | [4] | [5] | [6] | [7] | [8] | [9]

CC=C1CC2C=CC1C2 (configuration not stated)
inactive: [1] | [2] | [3] | [4] | [5] | [10] | [11] | [12] | [13] | [9]

Cc1ccc(N)c([N+](=O)[O-])c1
inactive: [1] | [2] | [3] | [4] | [5] | [14] | [8] | [9]

O=S(=O)(O)CC(O)CCl (configuration not stated)
not listed: [5] | [10] | [13] | [14] | [16] | [17] | [18]
inactive: all other assays above

COCC(C)N (configuration not stated)
not listed: [6] | [7] | [11] | [14] | [17] | [18]
inactive: all other assays above

C=CC(=O)OCCOC1C2CCC1C1CC=CC12 (configuration not stated)
inactive: [1] | [2] | [3] | [4] | [6] | [14] | [11] | [13] | [8] | [9]

O=C(Nc1cccc(C(F)(F)F)c1)c1cc(Br)cc(Br)c1O
active: [1] 145 µM | [3] 2.18 µM | [4] 26.4 µM | [9] 172 µM
inactive: [2] | [6] | [14] | [16] | [15] | [12] | [13] | [8]

CCOC(F)(F)C(F)(F)C(F)(F)C(F)(F)F
not listed: [5] | [7] | [10] | [11] | [17] | [18]
inactive: all other assays above

O=C(C(Cl)Cl)N1CCOC12CCCCC2
not listed: [6] | [10] | [13] | [14] | [15] | [17] | [18]
inactive: all other assays above

CCOC(=O)NNc1nncc2ccccc12
inactive: [1] | [2] | [3] | [4] | [6] | [16] | [15] | [12] | [8] | [9]

CC(=O)Nc1nnc(S(N)(=O)=O)s1
not listed: [3] | [5] | [7] | [10] | [13] | [16]
inactive: all other assays above
